“And” between values parts separate entries of the source, which are not always exact repeats. Equal values may be shown once. This is part of a sample that, as a whole, favours compounds with a hit. Of some 83,000 tested, about 20% had one in any assay.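 Negative percent growth values reflect cell death: -40 means 40% of the cells present at the start died, and -100 means all died.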 Values without a mark were called inactive. The source made the active and inactive calls. How the source made its calls: active means growth percent below 10; inactive means the rest.

Test systems include DU-145 prostate; K-562 leukemia; MALME-3M melanoma; MDA-MB-231 breast; RXF 393 renal; SF-268 CNS; SF-295 CNS; SF-539 CNS; UACC-257 melanoma; M14 melanoma.
What all share (experiment): NCI-60 one-dose screen, 48 h (100 = growth as untreated, 0 = no growth, -100 = all killed)

For `CC(=O)/C=C/c1ccc(N(CCO)Cc2ccc(C(C)(C)C)cc2)cc1`, the growth was 78% in the assay on DU-145 prostate (10 µM); -99.7% (active) with DU-145 prostate (100 µM); 54.6% in the assay on K-562 leukemia (10 µM); -49.3% (active) in the assay on K-562 leukemia (100 µM); 84.5% with MALME-3M melanoma (10 µM); -85.8% (active) in the assay on MALME-3M melanoma (100 µM). The growth in the assay with MDA-MB-231 breast (10 µM) is 77.5%; in the assay with MDA-MB-231 breast (100 µM), -90.4% (active); in the assay with RXF 393 renal (10 µM) it was 87.5%; with RXF 393 renal (100 µM), -75.9% (active); in the assay with SF-268 CNS (10 µM), 78.9%; in the assay with SF-268 CNS (100 µM), -82.2% (active). In addition, the growth with SF-295 CNS (10 µM) is 63.5%; in the assay with SF-295 CNS (100 µM), -84.9% (active); in the assay with SF-539 CNS (10 µM), 86.9%; in the assay with SF-539 CNS (100 µM), -96.4% (active); in the assay with UACC-257 melanoma (10 µM) it was 80.8%; with UACC-257 melanoma (100 µM), -79.5% (active). Further, the values for the growth in the assay on M14 melanoma (10 µM) and in the assay on M14 melanoma (100 µM) were 69.4% and -84.9% (active), respectively.
Regarding `CN(C)CCNc1ncc(F)c(-c2cnc3cc(-c4cnn(C)c4)ccn23)n1`, the growth in the assay with DU-145 prostate (0.005 µM) is 107%; in the assay with DU-145 prostate (30 µM), 27.5%; in the assay on K-562 leukemia (0.005 µM) it was 102%; in the assay with K-562 leukemia (30 µM), 41.6%; in the assay with MALME-3M melanoma (0.005 µM) it was 99.7%; in the assay with MALME-3M melanoma (30 µM), 53.5%. The growth in the assay on MDA-MB-231 breast (0.005 µM) was 98.4%; in the assay on MDA-MB-231 breast (30 µM) it was 54.3%; in the assay on RXF 393 renal (10 µM unless noted), 110% [0.005 µM]; in the assay with SF-268 CNS (0.005 µM) it was 100%; with SF-268 CNS (30 µM), 57.7%; in the assay with SF-295 CNS (0.005 µM), 102%. The growth with SF-295 CNS (30 µM) was 70.8%; with SF-539 CNS (0.005 µM) it was 97.2%; in the assay on SF-539 CNS (30 µM), 46.3%; with UACC-257 melanoma (0.005 µM), 100%; in the assay with UACC-257 melanoma (30 µM) it was 93.5%; with M14 melanoma (10 µM unless noted), 107% [0.005 µM].
Take `COc1ccc(/C=N/C2=C(C#N)C(c3ccccc3)c3c(ccc4ccccc34)O2)cc1` (stereo not drawn): the growth with DU-145 prostate (10 µM unless noted) was 24.6%; in the assay with K-562 leukemia (10 µM unless noted) it was 8.18% (active); in the assay on MALME-3M melanoma (10 µM unless noted), 47.5%; in the assay with MDA-MB-231 breast (10 µM unless noted), 33.4%; in the assay on RXF 393 renal (10 µM unless noted) it was -8.72% (active); in the assay on SF-268 CNS (10 µM unless noted), 50.7%. Besides, the growth is 10.9% with SF-295 CNS (10 µM unless noted), 6.89% (active) in the assay with SF-539 CNS (10 µM unless noted), 61.8% with UACC-257 melanoma (10 µM unless noted) and 11.8% with M14 melanoma (10 µM unless noted).
`O=[N+]([O-])c1cc(C(F)(F)F)ccc1Sc1ccc(C(F)(F)F)cc1[N+](=O)[O-]`: the growth in the assay with DU-145 prostate (10 µM unless noted) was 64.4%; in the assay with K-562 leukemia (10 µM unless noted), 8.04% (active); with MALME-3M melanoma (10 µM unless noted), 61.9%; with MDA-MB-231 breast (10 µM unless noted), 72.4%; with RXF 393 renal (10 µM unless noted), 93.1%; with SF-268 CNS (10 µM unless noted) it was 63%. Also, the growth with SF-295 CNS (10 µM unless noted) is 106%; with SF-539 CNS (10 µM unless noted), 61.1%; with UACC-257 melanoma (10 µM unless noted), 76.3%; in the assay with M14 melanoma (10 µM unless noted) it was 49%.
Take `Cc1ccc(NC(=O)N/C(N)=N/c2nc(=O)c3ccccc3s2)cc1`: the growth with DU-145 prostate (10 µM unless noted) was 108%; with K-562 leukemia (10 µM unless noted) it was 57%; in the assay on MALME-3M melanoma (10 µM unless noted) it was 93.9%; in the assay with MDA-MB-231 breast (10 µM unless noted), 86%; in the assay with RXF 393 renal (10 µM unless noted), 99%; in the assay with SF-268 CNS (10 µM unless noted), 102%. In addition, the growth is 101% with SF-295 CNS (10 µM unless noted), 95.5% in the assay with SF-539 CNS (10 µM unless noted), 103% with UACC-257 melanoma (10 µM unless noted) and 92.4% with M14 melanoma (10 µM unless noted).
Regarding `Cc1ccc2nc3ccccc3c(NCc3ccc(Cl)cc3)c2c1`, the growth in the assay with DU-145 prostate (10 µM unless noted) is 51.4%; in the assay on K-562 leukemia (10 µM unless noted), 2.63% (active); with MALME-3M melanoma (10 µM unless noted), -14% (active); with MDA-MB-231 breast (10 µM unless noted), 37.7%; with RXF 393 renal (10 µM unless noted), 29%; with SF-268 CNS (10 µM unless noted), 79.1%. Further, the growth in the assay with SF-295 CNS (10 µM unless noted) is 43.7%; in the assay with SF-539 CNS (10 µM unless noted), 40.2%; in the assay with UACC-257 melanoma (10 µM unless noted), -2.88% (active); in the assay on M14 melanoma (10 µM unless noted), -17.1% (active).
As for `COc1ccc(C(=O)/C=C/c2ccc(OCc3cccc(C(F)(F)F)c3)c(OC)c2)cc1OC`, the growth in the assay on DU-145 prostate (10 µM) is 72.7%; in the assay with DU-145 prostate (100 µM) it was 19.4%; in the assay on K-562 leukemia (10 µM) it was 39.1%; in the assay on K-562 leukemia (100 µM), 12.2%; with MALME-3M melanoma (10 µM) it was 97.7%; in the assay with MALME-3M melanoma (100 µM) it was 23.5%. Besides, the growth was 79.9% with MDA-MB-231 breast (10 µM); -12.9% (active) with MDA-MB-231 breast (100 µM); 97.7% in the assay with RXF 393 renal (10 µM); -13% (active) in the assay on RXF 393 renal (100 µM); 86.4% with SF-268 CNS (10 µM); 14.6% in the assay with SF-268 CNS (100 µM). Further, the growth in the assay with SF-295 CNS (10 µM) was 98.2%; with SF-295 CNS (100 µM), 21.7%; in the assay with SF-539 CNS (10 µM), 103%; in the assay on SF-539 CNS (100 µM), 12%; in the assay with UACC-257 melanoma (10 µM), 93.9%; in the assay on UACC-257 melanoma (100 µM), 28.7%. For the same compound, the figures for the growth in the assay on M14 melanoma (10 µM) and in the assay on M14 melanoma (100 µM) were 85.3% and 35.4%, respectively.
For the compound `COc1cc(NC2CCCCC2O)c2nc(-c3ccc(Cl)cc3)ccc2c1` (stereo not drawn), the growth is 95.3% and 95% in the assay with DU-145 prostate (10 µM unless noted); 44.8% in the assay with K-562 leukemia (10 µM unless noted); 72.5% and 124% with MALME-3M melanoma (10 µM unless noted); 44.6% and 78.1% in the assay with MDA-MB-231 breast (10 µM unless noted); 39.3% and 67.9% with RXF 393 renal (10 µM unless noted); 77.5% and 84% in the assay with SF-268 CNS (10 µM unless noted). For the same compound, the growth in the assay on SF-295 CNS (10 µM unless noted) was 51.5% and 54.3%; in the assay with SF-539 CNS (10 µM unless noted), 105% and 93.9%; in the assay on UACC-257 melanoma (10 µM unless noted) it was 101% and 105%; with M14 melanoma (10 µM unless noted) it was 45.8% and 79.9%.
In the case of `CN1CCN(c2ccc(/C=C/C(=O)c3ccc(O)cc3)cc2)CC1`, the growth was 93.2% in the assay on DU-145 prostate (10 µM unless noted); 90.1% in the assay on K-562 leukemia (10 µM unless noted); 99% with MALME-3M melanoma (10 µM unless noted); 94.8% in the assay with MDA-MB-231 breast (10 µM unless noted); 95.3% in the assay with RXF 393 renal (10 µM unless noted); 95.8% in the assay with SF-268 CNS (10 µM unless noted). In addition, the growth is 95.1% with SF-295 CNS (10 µM unless noted), 91.9% in the assay on SF-539 CNS (10 µM unless noted), 96.1% in the assay with UACC-257 melanoma (10 µM unless noted) and 95.8% in the assay on M14 melanoma (10 µM unless noted).
Regarding `N=C(N)SCc1c2ccccc2c(CSC(=N)N)c2ccccc12`, the growth in the assay with DU-145 prostate (10 µM unless noted) is 63.9%; in the assay on K-562 leukemia (10 µM unless noted) it was 35.3%; in the assay on MALME-3M melanoma (10 µM unless noted) it was 71.3%; in the assay on MDA-MB-231 breast (10 µM unless noted), 103%; in the assay on RXF 393 renal (10 µM unless noted), 99.7%; in the assay on SF-268 CNS (10 µM unless noted), 55.5%. The growth was 66.7% in the assay with SF-295 CNS (10 µM unless noted), 84% in the assay with SF-539 CNS (10 µM unless noted), 119% in the assay with UACC-257 melanoma (10 µM unless noted) and 68.4% in the assay on M14 melanoma (10 µM unless noted).
Consider `O=C(/C=C/c1ccc([N+](=O)[O-])cc1)c1ccccc1`, for which the growth in the assay on DU-145 prostate (10 µM unless noted) was 97.3%; in the assay on K-562 leukemia (10 µM unless noted) it was 44.1%; in the assay on MALME-3M melanoma (10 µM unless noted), 107%; in the assay on MDA-MB-231 breast (10 µM unless noted), 102%; with RXF 393 renal (10 µM unless noted) it was 91.1%; in the assay on SF-268 CNS (10 µM unless noted), 92%. Also, the growth was 93.4% with SF-295 CNS (10 µM unless noted), 92.3% with SF-539 CNS (10 µM unless noted), 89.1% with UACC-257 melanoma (10 µM unless noted) and 92.2% in the assay with M14 melanoma (10 µM unless noted).

These data come from PubChem BioAssay (NCI).
